# Records with an inconclusive call do not appear.
# Assay: Confirmation Concentration-Response Assay for Agonists of the Thyroid Stimulating Hormone Receptor; also: reference of the scale not given here
# Conditions: HEK293 TSHR-CNG cells, membrane potential dye, cAMP; measured here: parental HEK293 counter-screen max
# Summary of the method: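 HEK 293 cells stably expressing TSHR and a modified CNG channel as cAMP biosensor; parental CNG-only cells as counterscreen. Cells loaded with membrane potential dye containing 100 uM RO 20-1724 for 60 min, compound added 30 min, fluorescence read at 590 nm.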
row,SMILES,max response [%]
1,Cn1c(=O)[nH]c(=O)c2c1nc(N1CCCCCC1)n2CCCSc1nc2ccccc2o1,12.7
2,Cn1cccc1Cc1nnc(SCC(N)=O)n1CCc1ccccc1,3.14
3,CN1C(=O)C2C=CC1C1C(=O)N(c3ccccc3)C(=O)C21 (stereo not drawn),2.29
4,CCc1ccccc1NC1=NCC(=O)N1Cc1ccc(OC)cc1,-6.12
5,O=C1C=C(NCc2ccccc2)C2(CCCCC2)O1,16.9
6,COC(=O)c1cc(NC2c3ccccc3C(=O)N2c2cccnc2)cc(C(=O)OC)c1 (stereo not drawn),17.7
7,Oc1ccccc1-c1cc(C(F)(F)C(F)F)nc(-c2ccccc2)n1,3.44
8,CCOC(=O)CSc1nnc(NC(=O)c2cccc(S(=O)(=O)N3CCCCC3)c2)s1,-6.14
9,COc1cccc(C(c2nnnn2Cc2ccccc2)N2CCN(C(=O)c3ccco3)CC2)c1OC (stereo not drawn),-3.51
10,COc1ccc(S(=O)(=O)NCCC(=O)NCc2ccc(F)cc2)cc1,-8.89
11,CCN(c1ccccc1)S(=O)(=O)c1ccc(Oc2ccc(-n3ccnc3)cc2)nc1,-1.61
12,Cc1ccc(S(=O)(=O)N2CCC(C(=O)NCCCN3CCCCCC3)CC2)cc1,-4.36
13,O=C(COC(=O)C12CC3CC(CC(C3)C1)C2)NCc1ccco1,-5.29

# Source: PubChem BioAssay AID939 (National Center for Advancing Translational Sciences (NCATS), 2007)
